Test results published in publication PMC7862700, “An all-to-all approach to the identification of sequence-specific readers for epigenetic DNA modifications on cytosine”.

Legend:
Experiment in all cases: DAPPL (digital affinity profiling via proximity ligation, sequencing); 10 mM Tris-HCl pH 7.5, 50 mM NaCl, 1 mM DTT, 4% glycerol, room temperature, 30 min; GST-TFs on glutathione beads, 16-mer random dsDNA library, 0.1% formaldehyde crosslink after washing; high values mean tight binding
Details in all cases: protein: recombinant; tags: N-terminal GST; dsDNA, one strand shown
FEV = molecular target: T1, FEV (Homo sapiens, UniProt Q99581 1-238)
T1 sequence: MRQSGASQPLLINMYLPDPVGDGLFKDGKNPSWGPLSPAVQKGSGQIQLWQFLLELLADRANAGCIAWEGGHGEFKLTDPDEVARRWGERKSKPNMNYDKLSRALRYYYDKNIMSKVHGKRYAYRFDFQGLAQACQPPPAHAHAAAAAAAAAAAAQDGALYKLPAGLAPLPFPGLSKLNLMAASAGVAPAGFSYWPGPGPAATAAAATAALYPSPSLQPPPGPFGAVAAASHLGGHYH
Procedure, shortened: (§1)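 Binding signal is given per hexamer as its read frequency for a factor divided by its frequency in the tag-only sample. GST-fused human transcription factors were expressed in yeast, captured on glutathione beads, barcoded with DNA and pooled with that sample, then incubated with 200 nmole of a 16-mer random double-stranded DNA library in Tris/NaCl/DTT/glycerol buffer for 30 min at room temperature. The pools were then washed, crosslinked, proximity-ligated, amplified by PCR and sequenced on an Illumina NextSeq500.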

ELK4 = molecular target: T2, ELK4 (Homo sapiens, UniProt P28324-2 1-405)
T2 sequence: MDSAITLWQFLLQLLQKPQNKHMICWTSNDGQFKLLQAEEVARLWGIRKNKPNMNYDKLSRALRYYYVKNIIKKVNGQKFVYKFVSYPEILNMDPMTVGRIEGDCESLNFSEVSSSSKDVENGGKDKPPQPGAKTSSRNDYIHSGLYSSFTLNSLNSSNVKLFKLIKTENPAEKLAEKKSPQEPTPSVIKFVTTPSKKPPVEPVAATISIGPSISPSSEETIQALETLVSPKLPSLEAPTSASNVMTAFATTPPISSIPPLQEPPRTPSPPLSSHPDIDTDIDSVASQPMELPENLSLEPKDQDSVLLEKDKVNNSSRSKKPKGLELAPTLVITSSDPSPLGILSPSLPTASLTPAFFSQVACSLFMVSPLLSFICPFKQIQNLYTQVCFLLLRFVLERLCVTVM
Procedure, shortened: as §1

ELF5 = molecular target: T3, ELF5 (Homo sapiens, UniProt Q9UKW6-2 1-255)
T3 sequence: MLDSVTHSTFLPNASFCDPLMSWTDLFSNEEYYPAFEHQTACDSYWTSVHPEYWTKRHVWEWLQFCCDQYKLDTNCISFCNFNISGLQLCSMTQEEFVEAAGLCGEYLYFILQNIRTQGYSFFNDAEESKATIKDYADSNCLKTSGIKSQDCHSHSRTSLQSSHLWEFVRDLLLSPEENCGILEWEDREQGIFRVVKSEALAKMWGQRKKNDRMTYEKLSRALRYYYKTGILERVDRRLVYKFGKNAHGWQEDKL
Procedure, shortened: as §1

CRX = CRX (Homo sapiens, UniProt O43186 1-299)
CRX, sequence (O43186 whole entry): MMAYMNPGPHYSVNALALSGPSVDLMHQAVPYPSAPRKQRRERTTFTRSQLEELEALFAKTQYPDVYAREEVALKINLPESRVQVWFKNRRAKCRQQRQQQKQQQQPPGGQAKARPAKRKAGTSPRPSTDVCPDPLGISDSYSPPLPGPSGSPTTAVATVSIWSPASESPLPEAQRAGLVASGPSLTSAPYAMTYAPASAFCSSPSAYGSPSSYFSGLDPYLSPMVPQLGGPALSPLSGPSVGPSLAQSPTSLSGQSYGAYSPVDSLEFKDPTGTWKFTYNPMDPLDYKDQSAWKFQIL
Procedure, shortened: as §1

SPDEF = molecular target: T4, SPDEF (Homo sapiens, UniProt O95238 1-335)
T4 sequence: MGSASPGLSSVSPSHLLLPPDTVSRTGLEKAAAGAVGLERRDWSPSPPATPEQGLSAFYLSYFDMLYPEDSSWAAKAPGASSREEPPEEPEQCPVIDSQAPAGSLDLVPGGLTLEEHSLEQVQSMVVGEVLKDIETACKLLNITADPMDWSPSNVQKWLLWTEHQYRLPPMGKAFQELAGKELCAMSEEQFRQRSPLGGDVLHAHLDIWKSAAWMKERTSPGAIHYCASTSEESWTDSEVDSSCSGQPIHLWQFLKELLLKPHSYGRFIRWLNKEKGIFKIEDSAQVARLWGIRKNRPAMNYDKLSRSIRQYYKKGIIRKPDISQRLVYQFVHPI
Procedure, shortened: as §1

Sequence	binding signal (FEV)	binding signal (ELK4)	binding signal (ELF5)	binding signal (CRX)	binding signal (SPDEF)
CACATG	1.11 fold enrichment (6-mer frequency, TF over GST control)	1.23 fold enrichment (6-mer frequency, TF over GST control)	1.02 fold enrichment (6-mer frequency, TF over GST control)	–	–
TGATAC	1.21 fold enrichment (6-mer frequency, TF over GST control)	1.29 fold enrichment (6-mer frequency, TF over GST control)	1.1 fold enrichment (6-mer frequency, TF over GST control)	1.1 fold enrichment (6-mer frequency, TF over GST control)	1.17 fold enrichment (6-mer frequency, TF over GST control)
AAGGGC	1.02 fold enrichment (6-mer frequency, TF over GST control)	1.13 fold enrichment (6-mer frequency, TF over GST control)	1.04 fold enrichment (6-mer frequency, TF over GST control)	–	1.07 fold enrichment (6-mer frequency, TF over GST control)
CATACA	1.07 fold enrichment (6-mer frequency, TF over GST control)	1.06 fold enrichment (6-mer frequency, TF over GST control)	–	–	1.05 fold enrichment (6-mer frequency, TF over GST control)
GTACCC	1.05 fold enrichment (6-mer frequency, TF over GST control)	1.17 fold enrichment (6-mer frequency, TF over GST control)	1.01 fold enrichment (6-mer frequency, TF over GST control)	–	1.14 fold enrichment (6-mer frequency, TF over GST control)
GCCTGC	1.11 fold enrichment (6-mer frequency, TF over GST control)	1.18 fold enrichment (6-mer frequency, TF over GST control)	1.09 fold enrichment (6-mer frequency, TF over GST control)	–	1.02 fold enrichment (6-mer frequency, TF over GST control)
GTTGTT	1.1 fold enrichment (6-mer frequency, TF over GST control)	1.33 fold enrichment (6-mer frequency, TF over GST control)	1.19 fold enrichment (6-mer frequency, TF over GST control)	–	1.12 fold enrichment (6-mer frequency, TF over GST control)
GCCCAA	1.11 fold enrichment (6-mer frequency, TF over GST control)	1.07 fold enrichment (6-mer frequency, TF over GST control)	–	–	1.08 fold enrichment (6-mer frequency, TF over GST control)
ATGCCA	1.04 fold enrichment (6-mer frequency, TF over GST control)	1.02 fold enrichment (6-mer frequency, TF over GST control)	1.01 fold enrichment (6-mer frequency, TF over GST control)	–	1.04 fold enrichment (6-mer frequency, TF over GST control)
CATGTT	–	1.1 fold enrichment (6-mer frequency, TF over GST control)	–	–	1.02 fold enrichment (6-mer frequency, TF over GST control)
ACAGCA	1 fold enrichment (6-mer frequency, TF over GST control)	1.02 fold enrichment (6-mer frequency, TF over GST control)	–	–	–
GCCTGA	1.1 fold enrichment (6-mer frequency, TF over GST control)	1.07 fold enrichment (6-mer frequency, TF over GST control)	1.05 fold enrichment (6-mer frequency, TF over GST control)	–	–
CTGGGC	–	1.11 fold enrichment (6-mer frequency, TF over GST control)	–	–	1 fold enrichment (6-mer frequency, TF over GST control)
ACCATT	1.15 fold enrichment (6-mer frequency, TF over GST control)	1.15 fold enrichment (6-mer frequency, TF over GST control)	1.15 fold enrichment (6-mer frequency, TF over GST control)	–	1 fold enrichment (6-mer frequency, TF over GST control)
TCATGT	1.05 fold enrichment (6-mer frequency, TF over GST control)	1.08 fold enrichment (6-mer frequency, TF over GST control)	1.01 fold enrichment (6-mer frequency, TF over GST control)	–	1.12 fold enrichment (6-mer frequency, TF over GST control)
ACCAAA	1.07 fold enrichment (6-mer frequency, TF over GST control)	1.02 fold enrichment (6-mer frequency, TF over GST control)	–	–	1.04 fold enrichment (6-mer frequency, TF over GST control)

Sequence	binding signal (FEV)	binding signal (ELK4)	binding signal (ELF5)	binding signal (CRX)	binding signal (SPDEF)
AGCGCC	1.19 fold enrichment (6-mer frequency, TF over GST control)	1.11 fold enrichment (6-mer frequency, TF over GST control)	–	–	1.02 fold enrichment (6-mer frequency, TF over GST control)
TGTGCG	–	1.14 fold enrichment (6-mer frequency, TF over GST control)	1.07 fold enrichment (6-mer frequency, TF over GST control)	–	–
TATGTC	–	1.05 fold enrichment (6-mer frequency, TF over GST control)	1.05 fold enrichment (6-mer frequency, TF over GST control)	–	1.14 fold enrichment (6-mer frequency, TF over GST control)
CATCAT	1.09 fold enrichment (6-mer frequency, TF over GST control)	1.11 fold enrichment (6-mer frequency, TF over GST control)	1.07 fold enrichment (6-mer frequency, TF over GST control)	–	–
CACGCA	1.02 fold enrichment (6-mer frequency, TF over GST control)	1.11 fold enrichment (6-mer frequency, TF over GST control)	–	–	–
CCCTGA	1.04 fold enrichment (6-mer frequency, TF over GST control)	1.1 fold enrichment (6-mer frequency, TF over GST control)	1.06 fold enrichment (6-mer frequency, TF over GST control)	1.03 fold enrichment (6-mer frequency, TF over GST control)	–
GGTATC	1.06 fold enrichment (6-mer frequency, TF over GST control)	1.13 fold enrichment (6-mer frequency, TF over GST control)	–	–	1.33 fold enrichment (6-mer frequency, TF over GST control)
TGGGGT	1.02 fold enrichment (6-mer frequency, TF over GST control)	1.21 fold enrichment (6-mer frequency, TF over GST control)	1.01 fold enrichment (6-mer frequency, TF over GST control)	–	1.08 fold enrichment (6-mer frequency, TF over GST control)
CGCCTG	1.08 fold enrichment (6-mer frequency, TF over GST control)	1.17 fold enrichment (6-mer frequency, TF over GST control)	1.12 fold enrichment (6-mer frequency, TF over GST control)	–	1.03 fold enrichment (6-mer frequency, TF over GST control)
CATTGT	1.09 fold enrichment (6-mer frequency, TF over GST control)	1.17 fold enrichment (6-mer frequency, TF over GST control)	1.1 fold enrichment (6-mer frequency, TF over GST control)	–	1.11 fold enrichment (6-mer frequency, TF over GST control)
CAAGTT	1.02 fold enrichment (6-mer frequency, TF over GST control)	1.08 fold enrichment (6-mer frequency, TF over GST control)	1.03 fold enrichment (6-mer frequency, TF over GST control)	–	1.02 fold enrichment (6-mer frequency, TF over GST control)
TGGCCG	1.22 fold enrichment (6-mer frequency, TF over GST control)	1.06 fold enrichment (6-mer frequency, TF over GST control)	–	–	–
CCAACC	1.1 fold enrichment (6-mer frequency, TF over GST control)	1.13 fold enrichment (6-mer frequency, TF over GST control)	1.05 fold enrichment (6-mer frequency, TF over GST control)	–	1.11 fold enrichment (6-mer frequency, TF over GST control)
CATGAC	1.17 fold enrichment (6-mer frequency, TF over GST control)	1.09 fold enrichment (6-mer frequency, TF over GST control)	1.12 fold enrichment (6-mer frequency, TF over GST control)	–	1.2 fold enrichment (6-mer frequency, TF over GST control)
GCAAAC	–	1.02 fold enrichment (6-mer frequency, TF over GST control)	–	–	–
